According to PubChem BioAssay (NCATS):
Results filed as inconclusive are left out. Active and inactive are the calls of the source. Unless noted, calls come from the whole dose curve; as a rule, active = well fitted curve in the direction sought with a large enough effect; inconclusive = small, poorly fitted or top-dose-only effect, or another doubt; inactive = no such curve, though single readings can be large; an effect the other way counts as inactive or inconclusive.

Tests used:
[1] = biological target: Lysosomal acid glucosylceramidase (Homo sapiens) (UniProt P04062); test: Glucocerebrosidase-p2 (AID 348; in the data active = potency below about 10 µM; note: potency is the fitted concentration of half-maximal effect); conditions: purified GBA, blue fluorogenic substrate, 40 min
How it was run: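 Compounds titrated from 0.6 nM upwards against 0.2 nM enzyme in pH 5.9 citric acid/KH2PO4, taurocholate, tween-20; blue fluorogenic substrate 80 uM, 40 min room temperature, stopped and read Ex 365/Em 440 for AC50.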

[2] = AP1 Signaling Pathway (AID 357; active = well fitted curve in either direction with a large enough effect, not every such curve was filed as active;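 note: ME-180 reporter cells stimulated with EGF at its EC50 level; % is set by controls: 0 for no effect and ±100 for the full control effect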); conditions: ME-180 AP-1-bla reporter, EGF-induced, beta-lactamase ratio, 5 h; at 7.69 µM (top of the series) unless noted
How it was run: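 Read-out was the 460nm/530nm emission ratio (excitation 405nm) after CCF4 loading for 2.5 hours at room temperature. Cells carried an AP-1-driven beta-lactamase reporter, were stimulated with EC50 EGF plus compound for 5 hours, and AC50 values came from titrations.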

[3] = NFAT Signaling Pathway (AID 444; active = well fitted curve in either direction with a large enough effect, not every such curve was filed as active;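 note: carbachol stimulus at about its EC50 of 1 µM final; % is set by controls: 0 for no effect and ±100 for the full control effect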); conditions: Jurkat NFAT-bla M1, carbachol, beta-lactamase ratio, 5 h; at 7.69 µM (top of the series) unless noted
How it was run: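 Jurkat cells with NFAT-driven β-lactamase reporter and co-expressed M1 receptor, stimulated with carbachol (final 1 uM, ~EC50), compound titration, 5 h at 37 °C. CCF4 loaded 1 h at RT; 460/530 nm ratio gave %activity and AC50.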

[4] = Stat Signaling Pathway (AID 446; active = well fitted curve in either direction with a large enough effect, not every such curve was filed as active;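 note: ME-180 cervical cancer cells given 40 pM IL-6 alongside compound; SIE-controlled beta-lactamase reporter measured as 460/530 nm FRET emission ratio; % is set by controls: 0 for no effect and ±100 for the full control effect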); conditions: ME-180 SIE beta-lactamase reporter, IL-6 stimulated, 5 h; at 7.69 µM (top of the series) unless noted
How it was run: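 Screening format detects activators and inhibitors alike: ME-180 SIE-bla cells stimulated at 40 pM IL-6 for 5 hrs with compound, then dual-emission beta-lactamase read at 405 nm excitation.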

[5] = biological target: Glucocorticoid receptor (Homo sapiens) (UniProt P04150); test: GR-GFP Redistribution (AID 450;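 active = compounds whose dose series gives a full or clear partial fitted curve of increased nuclear translocation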; note: potency is the fitted concentration of half-maximal effect); conditions: U2OS GR-GFP nuclear translocation, laser cytometry, 2 h
[6] = biological target: Glucocorticoid receptor (Homo sapiens) (UniProt P04150); test: GR-EFC Redistribution (AID 451; calls by dose curve; note: potency is the fitted concentration of half-maximal effect); conditions: CHO-K1 GR-EFC translocation, beta-gal luminescence, 2 h
How it was run: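 CHO-K1 cells expressing nuclear EA and GR-ED fragments of b-gal; compounds titrated up to 46 uM final, 2 h at 37 C. GR nuclear translocation read as complemented b-gal luminescence after 1 h RT detection.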

[7] = biological target: Mitogen-activated protein kinase 10 (Mus musculus) (UniProt Q61831); test: JNK3 AlphaScreen Assay (AID 530; active = well fitted curve in either direction with a large enough effect, not every such curve was filed as active;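 note: kinase came from lysate of stimulated human HepG2 cells; signal reports phosphorylation of biotinylated GST-cJun 1-79 at Ser73 with 10 µM ATP; % is set by controls: 0 for no effect and ±100 for the full control effect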); conditions: JNK3 lysate, c-Jun phosphorylation; series mostly up to 57.1 µM
How it was run: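 qHTS format: compounds tested as titrations against IL-1beta/TNF-alpha-activated HepG2 lysate JNK3 with biotin-GST-cJun substrate and 10 uM ATP at room temperature. Loss of anti-phospho-cJun AlphaScreen signal indicates inhibition.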

[8] = biological target: Dual specificity protein kinase CLK4 (Homo sapiens) (UniProt Q9HAZ1); test: qHTS Assay for Inhibitors of CDC-like Kinase 4 (Kinase-Glo Assay) (AID 1770); conditions: recombinant Clk4, Kinase-Glo ATP depletion luminescence; series mostly up to 66.7 µM; note: nearly all actives have a fitted effect of over 65% in size; note: potency is the fitted concentration of half-maximal effect
How it was run: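 Clk4 25 nM, RS peptide 100 uM, ATP 1 uM, pH 7.5 Tris, 10 mM MgCl2, 2.5 mM DTT; 4.5 h RT; ATP depletion read by Kinase-Glo luminescence.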

[9] = biological target: Dual specificity protein kinase CLK4 (Homo sapiens) (UniProt Q9HAZ1); test: qHTS Assay for Inhibitors of CDC-like Kinase 4 (ADP-Glo Assay) (AID 1771); conditions: recombinant CLK4, ADP-Glo luminescence; series mostly up to 80 µM; note: nearly all actives have a fitted effect of over 70% in size; note: potency is the fitted concentration of half-maximal effect
How it was run: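 Clk4 (25 nM) was incubated 1 hr at room temperature with 100 uM RS repeat peptide and 1 uM ATP in buffer with 2 mM MgCl2, 0.5 mM EGTA, 2.5 mM DTT. ADP formed was quantified by ADP-Glo luminescence.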

[10] = biological target: Ubiquitin carboxyl-terminal hydrolase 1 (Homo sapiens) (UniProt O94782); test: Inhibitors of USP1/UAF1: Pilot qHTS (AID 504865); conditions: purified USP1/UAF1, Ub-rhodamine cleavage fluorescence; series mostly up to 54.9 µM;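 note: rhodamine fluorescence freed from ubiquitin-rhodamine substrate followed over time; top concentration of the series differs between compounds; % is set by controls: 0 for no effect and ±100 for the full control effect; nearly all actives have a fitted effect of over 35% in size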
How it was run: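 Enzyme-free wells gave the negative control, while test wells held 1nM USP1/UAF1 preincubated with compound for 15 min at room temperature. Ub-Rho at 150nM final started the reaction, and fluorescence at 480/540 nm was recorded kinetically.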

[11] = Primary qHTS for small molecule stabilizers of the endoplasmic reticulum resident proteome: Secreted ER Calcium Modulated Protein (SERCaMP) assay (AID 1508630); conditions: SH-SY5Y GLuc-SERCaMP (Gaussia luciferase released on ER calcium loss) secretion, thapsigargin, luminescence; series mostly up to 38.4 µM; note: % is set by controls: 0 for no effect and ±100 for the full control effect
How it was run: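 GLuc-SERCaMP-expressing SH-SY5Y cells, pretreated 16 h with compound, are challenged with thapsigargin to empty ER calcium stores; after 4 h, coelenterazine is added directly to the medium and luminescence is imaged.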

[12] = biological target: 3',5'-cyclic-AMP phosphodiesterase 4B (Homo sapiens) (UniProt Q07343); test: qHTS Assay for Inhibitors of PDE-IV (AID 607; active = well fitted activation curve with a large enough effect in the main read-out, with a control signal flat, not every such curve was filed as active; note: % of control where 0% means no effect); conditions: HEK293 ACTOne CNG channel cells, membrane potential fluorescence; series mostly up to 22.9 µM
How it was run: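 The readout is membrane depolarisation from a cAMP-sensing CNG channel, detected with a potential dye at ex 535/em 590. Cells were HEK293-derived (endogenous PDE-IV) at 1000 cells/well, titrated up to 22.9 uM final.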

[13] = biological target: Cytochrome P450 3A4 (Homo sapiens) (UniProt P08684); test: qHTS Assay for Activators of Cytochrome P450 3A4 (AID 885); conditions: recombinant CYP3A4, Luciferin-PPXE luminescence, 60 min; series mostly up to 57.1 µM; note: nearly all actives have a fitted effect of over 65% in size
How it was run: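 Steps: enzyme/substrate mix dispensed; compound added, 10 min RT; NADPH regeneration solution added, 60 min RT; luciferin detection buffer stops reaction; 20 min later luminescence measured.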

[14] = biological target: Cytochrome P450 1A2 (Homo sapiens) (UniProt P05177); test: p450-cyp1a2 (AID 410; calls by dose curve; note: potency is the fitted concentration of half-maximal effect;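 for activity change, negative = inhibition: -100% = full effect of reference inhibitor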); conditions: recombinant CYP1A2, luciferin-ME demethylation, luminescence; series mostly up to 57 µM
How it was run: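 Human CYP1A2 (20nM) demethylated Luciferin-ME at its Km (100uM) in 100mM KPO4. After 10 min compound preincubation, NADPH regeneration ran the reaction 60 min at room temperature. Luciferin was read by luminescence, normalized to 57 uM furafylline.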

[15] = qHTS Assay for Identification of Small Molecule Agonists for Hypoxia Response Element Signaling Pathway (AID 914; active = well fitted activation curve with a large enough effect in the signal ratio, with a control signal flat, not every such curve was filed as active; the % refers to the signal ratio; note: potency is the fitted concentration of half-maximal effect; for activation: % of control where 0% means no effect); conditions: ME-180 (cervical carcinoma) HRE-bla reporter, beta-lactamase ratio, CoCl2, 17 h; activation: hits give high values
How it was run: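 Read-out: CCF4 FRET ratio of 460nm to 530nm emission (excitation 405nm) after 2.5 hours at room temperature, taken from HRE-bla ME-180 cells that had been exposed to compound and EC50 CoCl2 for 17 hours.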

[16] = biological target: Cytochrome P450 3A4 (Homo sapiens) (UniProt P08684); test: qHTS Assay for Inhibitors and Substrates of Cytochrome P450 3A4 (AID 884); conditions: recombinant CYP3A4, Luciferin-PPXE luminescence; series mostly up to 57.1 µM; note: potency is the fitted concentration of half-maximal effect; nearly all actives have a fitted effect of over 50% in size
How it was run: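 20 nM human CYP3A4 with 25 uM Luciferin-PPXE (at KM) in 200 mM KPO4, preincubated 10 min with compound; NADPH regeneration started a 60 min RT reaction. Luciferin detected by luminescence, normalized to 57 uM ketoconazole as full inhibition.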

[17] = biological target: Cytochrome P450 2C9 (Homo sapiens) (UniProt P11712); test: qHTS Assay for Inhibitors and Substrates of Cytochrome P450 2C9 (AID 883); conditions: recombinant CYP2C9, luciferin-H luminescence, 60 min; series mostly up to 57.1 µM; note: % is set by controls: 0 for no effect and ±100 for the full control effect; nearly all actives have a fitted effect of over 60% in size
How it was run: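 10nM CYP2C9 + 100uM Luciferin-H (=KM), 25mM KPO4; cpd 10 min 37C; NADPH regen, 60 min 37C; stop/detect with P450 Glo-Buffer 20 min; luminescence. Norm. to 57uM sulphaphenazole as full inhibition.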

Chain of Glucocorticoid receptor (Homo sapiens) (P04150 whole entry, looked up, the tested form may be a part): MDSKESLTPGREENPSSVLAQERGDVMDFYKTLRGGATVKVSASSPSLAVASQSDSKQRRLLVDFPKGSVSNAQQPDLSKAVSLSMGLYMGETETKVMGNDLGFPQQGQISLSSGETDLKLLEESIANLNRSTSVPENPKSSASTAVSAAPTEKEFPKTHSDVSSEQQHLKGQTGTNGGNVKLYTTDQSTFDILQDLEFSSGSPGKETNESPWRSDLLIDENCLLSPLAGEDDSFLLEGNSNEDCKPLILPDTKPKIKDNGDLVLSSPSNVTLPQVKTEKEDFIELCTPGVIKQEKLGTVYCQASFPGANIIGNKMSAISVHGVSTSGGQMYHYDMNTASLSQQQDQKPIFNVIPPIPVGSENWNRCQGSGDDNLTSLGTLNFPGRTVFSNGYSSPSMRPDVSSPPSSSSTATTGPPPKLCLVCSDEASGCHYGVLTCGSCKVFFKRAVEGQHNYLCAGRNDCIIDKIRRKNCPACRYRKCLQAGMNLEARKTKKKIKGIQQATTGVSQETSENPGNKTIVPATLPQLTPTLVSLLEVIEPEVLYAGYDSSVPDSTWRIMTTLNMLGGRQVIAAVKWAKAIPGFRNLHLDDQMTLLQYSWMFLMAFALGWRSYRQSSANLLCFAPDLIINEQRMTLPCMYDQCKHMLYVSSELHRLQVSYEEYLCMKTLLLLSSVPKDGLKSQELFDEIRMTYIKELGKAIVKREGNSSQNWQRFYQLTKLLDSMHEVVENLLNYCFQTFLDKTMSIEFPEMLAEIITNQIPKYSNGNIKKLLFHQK
Chain of Cytochrome P450 1A2 (Homo sapiens) (P05177 whole entry, looked up): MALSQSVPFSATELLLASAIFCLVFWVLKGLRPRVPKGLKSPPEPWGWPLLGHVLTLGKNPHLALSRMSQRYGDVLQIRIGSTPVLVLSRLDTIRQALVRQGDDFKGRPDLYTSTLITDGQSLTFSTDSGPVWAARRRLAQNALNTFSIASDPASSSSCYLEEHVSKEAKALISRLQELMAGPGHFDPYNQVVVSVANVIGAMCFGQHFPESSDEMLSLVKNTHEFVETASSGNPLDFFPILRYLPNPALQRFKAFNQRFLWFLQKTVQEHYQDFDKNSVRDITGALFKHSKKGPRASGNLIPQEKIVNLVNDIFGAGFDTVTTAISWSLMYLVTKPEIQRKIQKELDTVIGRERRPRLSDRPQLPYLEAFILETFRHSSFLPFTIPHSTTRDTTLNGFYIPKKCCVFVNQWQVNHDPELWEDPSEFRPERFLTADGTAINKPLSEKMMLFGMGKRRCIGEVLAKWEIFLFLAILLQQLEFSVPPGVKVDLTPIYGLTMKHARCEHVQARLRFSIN
Chain of Dual specificity protein kinase CLK4 (Homo sapiens) (Q9HAZ1 whole entry, looked up): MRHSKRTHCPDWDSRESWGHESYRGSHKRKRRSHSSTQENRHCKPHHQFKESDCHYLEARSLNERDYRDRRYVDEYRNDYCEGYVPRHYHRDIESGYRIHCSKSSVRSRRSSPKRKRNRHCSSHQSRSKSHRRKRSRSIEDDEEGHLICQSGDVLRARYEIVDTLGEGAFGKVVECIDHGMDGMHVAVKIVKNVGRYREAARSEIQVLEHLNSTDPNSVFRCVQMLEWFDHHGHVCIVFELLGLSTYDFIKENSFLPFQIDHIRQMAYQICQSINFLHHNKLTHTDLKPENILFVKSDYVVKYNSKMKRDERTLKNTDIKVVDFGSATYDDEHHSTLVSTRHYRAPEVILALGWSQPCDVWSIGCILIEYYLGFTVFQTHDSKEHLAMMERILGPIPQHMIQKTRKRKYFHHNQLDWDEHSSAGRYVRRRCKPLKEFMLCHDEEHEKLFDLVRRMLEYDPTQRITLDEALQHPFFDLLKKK
Chain of Cytochrome P450 3A4 (Homo sapiens) (P08684 whole entry, looked up): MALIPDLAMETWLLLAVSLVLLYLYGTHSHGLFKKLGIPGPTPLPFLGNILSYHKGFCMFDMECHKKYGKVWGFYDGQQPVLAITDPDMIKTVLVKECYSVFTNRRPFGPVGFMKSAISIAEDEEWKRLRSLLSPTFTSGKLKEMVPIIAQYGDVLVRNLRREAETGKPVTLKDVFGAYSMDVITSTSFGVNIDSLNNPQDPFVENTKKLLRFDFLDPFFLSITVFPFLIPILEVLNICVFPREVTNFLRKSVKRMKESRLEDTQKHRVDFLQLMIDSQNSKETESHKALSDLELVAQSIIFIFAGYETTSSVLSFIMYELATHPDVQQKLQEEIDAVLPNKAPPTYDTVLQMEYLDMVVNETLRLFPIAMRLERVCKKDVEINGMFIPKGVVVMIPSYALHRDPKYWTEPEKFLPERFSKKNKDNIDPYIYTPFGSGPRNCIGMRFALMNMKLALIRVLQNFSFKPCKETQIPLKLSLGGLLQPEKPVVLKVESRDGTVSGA
Chain of 3',5'-cyclic-AMP phosphodiesterase 4B (Homo sapiens) (Q07343 whole entry, looked up): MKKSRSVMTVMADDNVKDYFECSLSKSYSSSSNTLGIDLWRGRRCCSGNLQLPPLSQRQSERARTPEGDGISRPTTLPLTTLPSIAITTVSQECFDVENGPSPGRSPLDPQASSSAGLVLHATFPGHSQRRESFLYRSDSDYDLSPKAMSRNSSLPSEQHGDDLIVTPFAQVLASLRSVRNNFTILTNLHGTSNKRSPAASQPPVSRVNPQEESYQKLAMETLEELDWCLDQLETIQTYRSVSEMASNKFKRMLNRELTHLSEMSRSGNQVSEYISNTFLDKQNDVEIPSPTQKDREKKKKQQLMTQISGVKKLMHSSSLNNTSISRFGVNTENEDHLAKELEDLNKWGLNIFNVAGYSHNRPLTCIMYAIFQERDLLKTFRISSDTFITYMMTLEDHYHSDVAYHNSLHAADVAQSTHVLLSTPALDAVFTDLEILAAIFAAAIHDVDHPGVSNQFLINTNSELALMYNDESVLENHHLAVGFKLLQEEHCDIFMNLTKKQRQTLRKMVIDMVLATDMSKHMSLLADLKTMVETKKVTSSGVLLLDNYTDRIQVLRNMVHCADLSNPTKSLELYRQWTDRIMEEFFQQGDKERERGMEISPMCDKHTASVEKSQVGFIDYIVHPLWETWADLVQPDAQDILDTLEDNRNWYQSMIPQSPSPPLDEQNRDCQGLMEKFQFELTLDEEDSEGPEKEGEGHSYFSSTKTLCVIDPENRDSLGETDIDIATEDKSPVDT
Chain of Ubiquitin carboxyl-terminal hydrolase 1 (Homo sapiens) (O94782 whole entry, looked up): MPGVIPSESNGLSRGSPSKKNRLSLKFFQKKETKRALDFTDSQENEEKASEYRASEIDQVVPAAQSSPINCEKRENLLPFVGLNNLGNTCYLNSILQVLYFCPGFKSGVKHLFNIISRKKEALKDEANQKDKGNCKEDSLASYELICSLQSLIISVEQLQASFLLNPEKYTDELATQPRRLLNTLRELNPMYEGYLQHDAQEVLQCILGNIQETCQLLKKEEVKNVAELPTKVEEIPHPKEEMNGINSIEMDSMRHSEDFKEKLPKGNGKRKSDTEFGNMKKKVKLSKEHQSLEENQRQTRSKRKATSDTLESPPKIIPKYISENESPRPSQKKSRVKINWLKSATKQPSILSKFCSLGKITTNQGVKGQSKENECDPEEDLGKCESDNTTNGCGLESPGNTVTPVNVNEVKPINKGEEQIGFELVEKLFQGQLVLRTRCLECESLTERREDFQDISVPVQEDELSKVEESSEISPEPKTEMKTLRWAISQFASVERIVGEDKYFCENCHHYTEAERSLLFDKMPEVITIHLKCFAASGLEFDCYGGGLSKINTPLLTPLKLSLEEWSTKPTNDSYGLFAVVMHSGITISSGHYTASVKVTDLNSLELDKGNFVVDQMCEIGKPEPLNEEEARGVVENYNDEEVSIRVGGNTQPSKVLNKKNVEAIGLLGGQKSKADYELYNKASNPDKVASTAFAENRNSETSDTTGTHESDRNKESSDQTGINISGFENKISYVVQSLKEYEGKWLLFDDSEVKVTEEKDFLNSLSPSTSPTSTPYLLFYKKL
Chain of Lysosomal acid glucosylceramidase (Homo sapiens) (P04062 whole entry, looked up): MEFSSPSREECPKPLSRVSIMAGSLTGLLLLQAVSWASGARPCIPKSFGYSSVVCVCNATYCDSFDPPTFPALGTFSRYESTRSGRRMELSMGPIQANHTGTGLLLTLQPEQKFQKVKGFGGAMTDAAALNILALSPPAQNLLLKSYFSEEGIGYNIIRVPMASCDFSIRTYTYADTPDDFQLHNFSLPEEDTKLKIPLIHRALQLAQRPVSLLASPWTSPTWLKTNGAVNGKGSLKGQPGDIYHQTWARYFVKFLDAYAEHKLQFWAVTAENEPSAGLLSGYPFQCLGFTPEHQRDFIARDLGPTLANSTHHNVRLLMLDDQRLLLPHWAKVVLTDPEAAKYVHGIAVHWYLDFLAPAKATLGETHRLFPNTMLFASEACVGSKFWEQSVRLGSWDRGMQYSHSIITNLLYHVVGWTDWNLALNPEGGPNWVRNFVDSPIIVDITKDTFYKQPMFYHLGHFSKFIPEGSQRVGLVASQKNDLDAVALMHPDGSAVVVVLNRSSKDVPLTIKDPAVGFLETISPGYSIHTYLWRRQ
Chain of Cytochrome P450 2C9 (Homo sapiens) (P11712 whole entry, looked up): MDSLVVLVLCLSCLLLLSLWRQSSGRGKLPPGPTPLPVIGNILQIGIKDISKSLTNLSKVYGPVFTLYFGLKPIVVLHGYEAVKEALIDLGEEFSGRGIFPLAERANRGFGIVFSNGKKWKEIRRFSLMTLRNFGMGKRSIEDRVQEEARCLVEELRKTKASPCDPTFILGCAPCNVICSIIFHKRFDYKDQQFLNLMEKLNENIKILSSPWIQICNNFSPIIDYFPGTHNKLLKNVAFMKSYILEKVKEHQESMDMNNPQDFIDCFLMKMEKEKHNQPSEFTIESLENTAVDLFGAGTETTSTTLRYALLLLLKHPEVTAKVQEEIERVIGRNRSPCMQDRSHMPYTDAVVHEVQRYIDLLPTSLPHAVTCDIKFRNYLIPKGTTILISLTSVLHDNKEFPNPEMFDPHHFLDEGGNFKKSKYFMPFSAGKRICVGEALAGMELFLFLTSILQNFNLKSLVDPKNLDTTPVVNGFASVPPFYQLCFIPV

CN(C)C(=O)c1ccc(-c2cc(NCc3cccs3)ncn2)cc1
inactive: Potency [1] > 11.4 µM | activity change, negative = inhibition [2] -17.2% | activity change, negative = inhibition [3] 3.58% | activity, negative = inhibition [4] 5.59% | Potency [5] > 46 µM | Potency [6] > 46 µM | Potency [7] | Potency [10] | outcome [11]
active: Potency [8] 20 µM | Potency [9] 22.4 µM

O=c1c(-c2ccc(F)cc2)nc2cncnc2n1Cc1ccc(F)cc1
inactive: Potency [1] > 11.4 µM | activity change, negative = inhibition [2] -9.76% | activity change, negative = inhibition [3] -10% | activity, negative = inhibition [4] -2.38% | Potency [5] > 9.22 µM | Potency [6] > 46 µM | Potency [7] | Potency [12] | Potency [8] | Potency [9] | Potency [10] | outcome [11]

COc1ccccc1CCn1c(=O)cnc2cncnc21
active: Potency [8] 17.8 µM | Potency [9] 25.1 µM
inactive: Potency [1] > 11.4 µM | activity change, negative = inhibition [2] -0.594% | activity change, negative = inhibition [3] 6.39% | activity, negative = inhibition [4] -7.13% | Potency [5] > 9.22 µM | Potency [6] > 46 µM | Potency [7] | Potency [12] | Potency [10] | outcome [11]

CN(C)c1ncnc2ccc(-c3cccc(C#N)c3)cc12
active: Potency [8] 14.1 µM | Potency [9] 15.8 µM
inactive: Potency [1] > 11.4 µM | activity change, negative = inhibition [2] -26.8% | activity, negative = inhibition [4] 21.1% | Potency [5] > 46 µM | Potency [6] > 46 µM | Potency [7] | Potency [12] | Potency [13] | Potency [10] | outcome [11]

CCNc1ncc2nc(-c3ccc(Cl)cc3)c(=O)n(Cc3cccc(OC)c3)c2n1
inactive: Potency [1] > 11.4 µM | Potency [14] | Potency [5] > 9.22 µM | Potency [6] > 46 µM | Potency [7] | Potency [12] | Potency [8] | Potency [9] | Potency [10] | outcome [11]
active: Potency [15] 0.316 µM

N#Cc1cccc(-c2nccc(NCc3cccnc3)n2)c1
inactive: Potency [1] > 11.4 µM | activity change, negative = inhibition [3] 16.5% | activity, negative = inhibition [4] 0.752% | Potency [5] > 46 µM | Potency [6] > 46 µM | Potency [7] | Potency [13] | Potency [10] | outcome [11]
active: Potency [14] 0.251 µM | Potency [16] 0.794 µM | Potency [8] 14.1 µM | Potency [9] 14.1 µM

CN1CCN(c2cc(-c3ccccc3Cl)ncn2)CC1
inactive: Potency [1] > 11.4 µM | activity change, negative = inhibition [2] -6.42% | activity change, negative = inhibition [3] 3.06% | activity, negative = inhibition [4] -1.39% | Potency [5] > 46 µM | Potency [6] > 46 µM | Potency [7] | Potency [12] | activation [15] 18% | Potency [8] | Potency [9] | Potency [10] | outcome [11]

COc1cccc(Cn2c(=O)c(-c3cc(F)cc(F)c3)nc3cnc(N4CCOCC4)nc32)c1
inactive: Potency [1] > 11.4 µM | activity change, negative = inhibition [3] 5.53% | activity, negative = inhibition [4] 24.5% | Potency [5] > 9.22 µM | Potency [6] > 46 µM | Potency [7] | Potency [12] | Potency [17] | Potency [8] | Potency [9] | outcome [11]

CCNc1ncc2nc(-c3cccs3)c(=O)n(Cc3cccc(OC)c3)c2n1
active: Potency [14] 0.126 µM
inactive: Potency [1] > 11.4 µM | activity change, negative = inhibition [2] 19.3% | Potency [5] > 9.22 µM | Potency [6] > 46 µM | Potency [7] | Potency [12] | Potency [13] | Potency [8] | Potency [9] | Potency [10] | outcome [11]

CC(=O)NCCNc1ncnc2ccc(-c3ccccc3Cl)cc12
active: Potency [8] 15.8 µM | Potency [9] 15.8 µM
inactive: Potency [1] > 11.4 µM | activity change, negative = inhibition [3] -0.746% | activity, negative = inhibition [4] -1.74% | Potency [5] > 46 µM | Potency [6] > 46 µM | Potency [7] | Potency [13] | Potency [10] | outcome [11]

COc1cccc(Cn2c(=O)c(-c3ccc(Cl)cc3)nc3cncnc32)c1
inactive: Potency [1] > 11.4 µM | activity change, negative = inhibition [2] -9.78% | activity change, negative = inhibition [3] -4.86% | activity, negative = inhibition [4] -0.792% | Potency [5] > 9.22 µM | Potency [6] > 46 µM | Potency [7] | Potency [8] | Potency [9] | Potency [10] | outcome [11]

Cc1noc(C)c1-c1ccc2ncnc(Nc3ccccc3)c2c1
active: Potency [8] 6.31 µM | Potency [9] 7.94 µM
inactive: Potency [1] > 11.4 µM | activity change, negative = inhibition [2] -6.37% | Potency [5] > 46 µM | Potency [6] > 46 µM | Potency [7] | Potency [12] | Potency [10] | outcome [11]

FC(F)(F)c1ccccc1-c1cncnc1NCc1cccs1
active: Potency [14] 20 µM | Potency [16] 0.251 µM
inactive: Potency [1] > 11.4 µM | activity change, negative = inhibition [2] 10.5% | activity, negative = inhibition [4] -1.4% | Potency [5] > 46 µM | Potency [6] > 46 µM | Potency [7] | Potency [13] | Potency [8] | Potency [9] | Potency [10] | outcome [11]

Cc1cnc(CNc2cc(-c3ccc(N(C)C)cc3)ncn2)cn1
active: Potency [8] 5.01 µM | Potency [9] 5.01 µM
inactive: Potency [1] > 11.4 µM | activity change, negative = inhibition [2] -9.61% | activity change, negative = inhibition [3] 11.3% | activity, negative = inhibition [4] -5.54% | Potency [5] > 46 µM | Potency [6] > 46 µM | Potency [7] | Potency [12] | Potency [10] | outcome [11]
